Screens from PubChem.
Ba/F3 V617F tox: reduced viability of JAK2V617F-dependent Ba/F3 cells, primary screen, JAK2V617F inhibitor project, cell-based, Ba/F3 EpoR-JAK2V617F, luminescence. ATP luminescence. inhibition, % at 5.6 µM. 1.1% of 220,000 active;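 active means inhibition above the campaign mean plus 3 SD over all tested compounds, cut at about 24% in these data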;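 further: cytokine-independent growth of Ba/F3 cells driven by EpoR plus mutant JAK2; 0% = DMSO-treated cells and 100% = JAK inhibitor I control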
aSyn UTR inh: MLPCN primary screen, SNCA 5' untranslated region; inhibition, % (tested at 7.5 µM); 0.82% of 300,000 active; alpha-synuclein 5'UTR reporter, inhibitor activity; in the data active means inhibition above about 60%; inconclusive means no clear call, values can overlap the other calls;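 further: H4 neuroglioblastoma cells stably carrying SNCA 5'UTR luciferase fusion; 0% = DMSO wells and 100% = positive control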
APP transl inh: inhibitors of APP translation via 5'UTR reporter, primary screen, APP 5'UTR luciferase, SH-SY5Y cells | inhibition, % at 2 µM | AID 1285, 2008 | SH-SY5Y APP 5'UTR-luciferase reporter, luminescence | 0.82% of 190,000 active;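 active means inhibition above a set limit, derived from the sample mean plus 3 SD, cut at about 45% in these data; inconclusive means one replicate passes the limit while the other fails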
KLF5 inh: KLF5 expression inhibitors, primary screen, DLD-1 cells, luminescence. DLD-1 KLF5 promoter-luciferase reporter. inhibition, % at 5 µM. 0.23% of 290,000 active. AID 1700, 2009;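 active means inhibition above a per-plate limit of that plate's mean compound inhibition plus 3 SD, cut at about 60% in these data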;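 further: 0% = DMSO wells and 100% = LY294002 at 200 µM; higher means less KLF5 promoter-driven luciferase light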
IEC-6 cytotox: cytotoxicity in IEC-6 intestinal epithelial cells, primary screen, cytotoxicity control for KLF5 inhibitor project, cell-based, luminescence; inhibition, % at 5 µM; AID 1825, 2009; 0.78% of 290,000 active; IEC-6 cytotoxicity, luminescence viability; in the data active means inhibition above about 22%;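 further: 0% = plate median of test compound wells and 100% = cytotoxic reference compound wells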
BaF3 tox: parental Ba/F3 cell viability inhibition, counter-screen for JAK2V617F inhibitor project, murine pro-B, CellTiter-Glo luminescence; CellTiter-Glo ATP luminescence; inhibition, % at 5.6 µM; 1.1% of 220,000 active; AID 1486, 2009;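 active means inhibition above a per-campaign cutoff, the mean inhibition of all tested compounds plus 3 SD, cut at about 27% in these data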;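 further: 0% = DMSO wells and 100% = JAK Inhibitor I control wells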
* = called active by the depositor; ? = inconclusive; · = no result given. The list is not random: actives were taken first. Their share in the collection is about 2.2%.

SMILES | Ba/F3 V617F tox | aSyn UTR inh | APP transl inh | KLF5 inh | IEC-6 cytotox | BaF3 tox
COc1cccc2sc3ccc(C#CC4(O)CCCCC4)cc3c(=O)c12 | · | -191 | · | -116 | 1 | ·
Cc1ccc(C(C)C)c(OCC(=O)N/N=C2\CC(=O)CC(C)(C)C2)c1 | · | · | · | 1 | 5 | ·
CCCCNC1=CC(=O)C(=O)c2ccccc21 | -2 | 40 | 11 | -12 | 14 | 7
O=[N+]([O-])c1cccc(-c2nnc(-c3ccccc3)o2)c1 | -2 | 68* | -115 | -77 | -4 | 5
FC(F)(F)c1ccc(Sc2nnc(-c3cccs3)n2CC2CCCO2)nc1 (centres undefined) | -1 | 20 | 19 | -12 | 0 | 1
CC(Cc1ccccc1)NC(=O)CCCN1C(=O)c2ccccc2C1=O (centres undefined) | · | -5 | · | -13 | -2 | ·
CCOC(=O)c1sc(NS(=O)(=O)c2ccccc2)nc1C | 1 | 12 | -2 | -19 | 0 | 1
CCn1c(SCC(=O)NC2CC2)nnc1-c1ccc(OC)cc1 | · | -12 | · | -1 | 7 | ·
Cc1cn(-c2cc(C(=O)Nc3ccc(C)c(NC(=O)C(=O)c4c[nH]c5ccccc45)c3)cc(C(F)(F)F)c2)cn1 | · | 66* | · | · | · | ·
COc1ccnc(N=CNOCc2ccc(F)cc2Cl)c1C#N | -4 | -56 | 82* | -12 | -2 | 1
CC(=O)c1c(C)oc2ccc(N(C(C)=O)S(=O)(=O)c3cccc4cccnc34)cc12 | 27* | -29 | · | -11 | 7 | 37*
CCOc1ccc(N2CC(=O)N(c3ccc(OCC)cc3)CC2=O)cc1 | -1 | 9 | 3 | 17 | 0 | 93*
Cc1oc2ccc(OS(C)(=O)=O)cc2c1C(=O)OC(C)C | 42* | 23 | -25 | -12 | -12 | 85*
C/C(=N\NC(=O)c1cc(-c2cccnc2)nc2ccccc12)c1ccccc1O | -1 | 86* | 56* | -12 | 10 | 6
CCSc1nnc(NC(=O)CCC2CCCCC2)s1 | · | -17 | · | · | · | ·
O=C(/C=C/Nc1ccc(Br)cc1F)c1ccccc1 | 0 | 78* | -140 | -82 | -2 | -1
O=C1c2cccc3cc([N+](=O)[O-])cc(c23)C(=O)N1c1ccccc1O | 14 | -4 | 12 | -1 | 5 | 29*
O=C(NCCCCNC(=O)c1c(F)c(F)c(F)c(F)c1F)c1c(F)c(F)c(F)c(F)c1F | -2 | -11 | 0 | -9 | 1 | 1
CC(=O)N(Cc1ccc(F)cc1)C1=C(NCc2ccccc2)C(=O)c2ccccc2C1=O | 12 | 92* | 65* | 42 | 18 | 48*
COc1cc(-c2[nH]nc3c2C(c2ccco2)C(C#N)=C(N)O3)cc(OC)c1OC (centres undefined) | -4 | 11 | 11 | -16 | 4 | 1
Cc1ccc(OC(C)C(=O)Nc2ccncc2)cc1C (centres undefined) | · | 6 | · | -37 | -6 | ·
CC(=O)Nc1ccc(S(=O)(=O)NC2C3(C)CCC(C3)C2(C)C)cc1 (centres undefined) | · | 33 | · | -27 | -2 | ·
Nc1ccccc1C(=O)N1CCc2ccccc21 | · | -32 | · | -95 | 3 | ·
CC(=NCCc1c(C)[nH]c2ccc(C)cc12)C1=C(O)CC(c2ccccc2)CC1=O (centres undefined) | 1 | 56 | 88* | -1 | 6 | 6
CC(=O)Nc1ccc(SCC(=O)c2cc(C)n(Cc3cccs3)c2C)cc1 | 1 | 68* | -112 | -1 | 5 | 7
SMILES | Ba/F3 V617F tox | aSyn UTR inh | APP transl inh | KLF5 inh | IEC-6 cytotox | BaF3 tox
CCN1CCN(C(=S)c2ccc(-c3ccccc3)cc2)CC1 | 2 | 66* | -7 | -15 | -2 | 2
c1ccc(-c2noc(-c3ccc4ccccc4c3)n2)cc1 | -2 | 77* | -150 | 37 | 2 | 0
COc1ccccc1CC(=O)NN1C(=O)c2ccccc2C1=O | 5 | 17 | -5 | -10 | 10 | 35*
Cc1nn(CC(=O)Nc2ccc(Cl)cn2)c(C)c1[N+](=O)[O-] | -1 | -3 | 1 | -2 | 0 | 43*
O=c1nc(SCc2c(F)cccc2Cl)nc(-c2ccc(Cl)cc2)[nH]1 | -2 | -1 | · | -21 | -5 | 40*
COc1cccc(CSc2nc(N)cc(N)n2)c1 | · | 2 | · | -6 | 10 | ·
O=C(C1CCCO1)N1CCN(C(=S)Nc2ccccc2)CC1 (centres undefined) | -6 | 29 | 8 | -8 | 8 | 1
CC(=O)Nc1ccc(Nc2nc(C)c([N+](=O)[O-])c(Nc3ccccc3)n2)cc1 | 0 | ? | 17 | 2 | -2 | 3
CCc1cc(C(=O)N/N=C/c2ccc(O)cc2O)c2ccccc2n1 | · | 50 | · | 61 | 17 | ·
CCOC(=O)C1CCN(C(=O)Nc2ccc(OC(F)(F)F)cc2)CC1 | -1 | -9 | · | -44 | 4 | 0
Cc1c(-c2ccc(Cl)cc2Cl)nc2ccccc2c1C(=O)NCCN1CCOCC1 | · | -1 | · | -31 | -3 | ·
O=C1/C(=C/c2cccnc2)CCC/C1=C\c1cccnc1 | -3 | · | 95* | -3 | 3 | -6
COc1ccc(OCC(=O)OCC(=O)NCc2ccc(F)cc2)cc1 | -5 | 22 | 64* | -27 | 0 | 2
COc1ccc(C(=O)N2CCn3c2nc2ccccc23)cc1 | 0 | -108 | -17 | -73 | 0 | 5
Cc1ccc(-n2[nH]c(=O)c(-c3ccccn3)c2C)cc1 | -2 | 97* | -3 | -181 | 6 | 1
Clc1ccc(-c2cn(-c3ccc(Cl)cc3)c3[n+]2CCCCC3)cc1 | 46* | -22 | · | -14 | 2 | 62*
COc1ccc(NC(=O)CSc2nc3ccccc3n2-c2ccccc2)c([N+](=O)[O-])c1 | 2 | 24 | 10 | -11 | 1 | 5
COc1cnc(-c2ccccn2)nc1NC(C)C | -1 | 98* | 40 | -25 | 11 | 5
O=C(Nc1nc2ccccc2s1)C1CCN(S(=O)(=O)c2cc([N+](=O)[O-])ccc2Cl)CC1 | 4 | -81 | · | 3 | 0 | 43*
COc1ccc(C(CCN)Cc2ccccc2)cc1 (centres undefined) | 3 | -7 | 3 | -2 | -3 | 7
O=S(=O)(Nc1ccc(N2CCOCC2)cc1)c1ccc(F)cc1 | 2 | 6 | 10 | -6 | -6 | 90*
CN(C)c1cc(Nc2ccc(O)cc2)c([N+](=O)[O-])c2nonc12 | -1 | 6 | · | -4 | 3 | -3
